# ChEMBL document CHEMBL3988442, “University of Dundee, Small-Polar-MMV Screening Library” (2021)
# About 1,200 (3.2%) of roughly 38,000 compounds showed an effect of 50% or more. The median lay at about -58%. This is one part of a sample in which strong results are shown more often than they occur.
# Test system: Plasmodium falciparum
# Assay: Calibr Malaria Delayed Death Assay SOP
# Format: functional, organism-based
# Set-up: scale not given: in the data most compounds retested in dose-response had high values
# Conditions: concentration 4.99e-06 (unit not given; other assays of the set use mol/L)
row,Compound,Percent Effect [%]
1,COC(=O)CCC(=O)NCc1cccnc1N1CCc2ccccc2C1,58.06
2,CC(C)(O)CN1CCN(C(=O)c2cccn2Cc2ccccc2)CC1,-70.89
3,CC(C#N)CSc1ccccc1NCC(=O)NC1CCCCC1 (stereo not drawn),-62.9
4,CCCc1cc(CNC(=O)Cc2cc(C)no2)on1,-176
5,Cc1cc(N2CCCC(c3[nH]ncc3Cc3ccccc3)C2)nc(N)n1 (stereo not drawn),72.87
6,O=C(NCCN1CCOC1=O)c1cnc(-c2cccnc2)nc1,-89.05
7,CN1CCO[C@@H]2CN(S(=O)(=O)c3cccs3)CC[C@@H]2C1.O=C(O)C(F)(F)F,-26.8
8,Cc1cc(CN2CCC(CNS(=O)(=O)c3ccccc3Cl)CC2)c(C)o1,52.45
9,O=C(NCc1cccs1)[C@@H]1CC[C@@H]2[C@@H](CCN2C2CCOCC2)O1.O=C(O)C(F)(F)F,-51.06
10,COc1cc(I)c(Cl)cc1C(=O)N(C)CC(=O)NC(C)(C)C,-34.35
11,Cc1nc(C(=O)N2CC[C@@]3(C[C@H](NS(C)(=O)=O)CCO3)C2)cs1,-13.09
12,COc1ccc(CN2CCCC2)cc1Oc1ccc2c(c1)CC(CN)O2 (stereo not drawn),87.78
13,O=C(C[C@@H]1COC[C@H]2CN(Cc3cccnc3)C[C@@H]12)N1CCCC1.O=C(O)C(F)(F)F.O=C(O)C(F)(F)F,-138.8
14,COC(=O)CN(C)Cc1cc(Br)cs1,-75.79
15,Cc1cc(C)n(-c2cccc(C(=O)Nc3n[nH]c(C4CCCO4)n3)c2)n1 (stereo not drawn),-55.68
16,CC(C)N(C)CCC(=O)N1CCCC(c2ccc(C(=O)O)cc2)C1 (stereo not drawn),-175.3
17,CN(Cc1ccccc1)c1ncccc1CNC1CCC1,69.98
18,O=C(O)C(F)(F)F.O=C(O)C(F)(F)F.c1cnc(NC[C@H]2OC[C@@H]3CCN(Cc4ccsc4)C[C@@H]32)nc1,-30.65
19,COCC1COCCC12CCN(Cc1cccs1)CC2.O=C(O)C(F)(F)F (stereo not drawn),-9.919
20,CC(=O)c1cc2ncc(C(=O)NC3CC3)cc2[nH]1,-111.2
21,CNc1cc(C)nc(N2C[C@@H](C(=O)O)[C@H](C3CC3)C2)n1,-82.68
22,O=C1CCCN1CCN1CCCC(c2ccn[nH]2)C1 (stereo not drawn),13.33
23,O=C(NCCNc1ccc(Br)cn1)c1ccc(O)cc1,-25.48
24,CC1=N[C@@]2(CC[C@@H]3CN(CC(=O)N(C)C)C[C@@H]32)C(=O)N1CC1CC1.O=C(O)C(F)(F)F,-113.5
25,O=S(=O)(NCC1CCOC1)N1CCc2ccccc2C1 (stereo not drawn),-79.01
26,CCS(=O)(=O)N1CCc2ccc(NC(=O)NC(C)(C)C)cc21,-106.6

row,Compound,Percent Effect [%]
1,Cc1ccc(C)c(Oc2ccc(CNC(=O)C3CCC(=O)N3)cn2)c1 (stereo not drawn),-45.06
2,O=C(CC1CCCC1)NCCNCc1cccc2c1OCCO2,71.86
3,CCCc1cc(N2CCC(Cc3cccc(C(N)=O)c3)C2)nc(C)n1 (stereo not drawn),-73.24
4,CCCn1cc(NC(=O)c2ccncc2)ccc1=O,-98.41
5,Cc1cc(N(C)CCN(C)C)n2nc(C)cc2n1,-114.6
6,CCn1cc(CNC2CCN(c3cccc(Cl)c3)C2)cn1 (stereo not drawn),17.81
7,CCN(CC)CCn1cnc(-c2ccccc2)c1-c1cnc(C)s1,52.89
8,CC(NC(=O)N1CCCCCC1)c1ccc(S(N)(=O)=O)cc1 (stereo not drawn),-106.8
9,O=C(O)C(F)(F)F.O=C(O)C(F)(F)F.c1ccc(COC[C@@H]2CCC[C@]23CN(Cc2nccs2)CCO3)nc1,-24.57
10,CC(=O)N1CCC2(CC1)CC(NC(=O)N(C)C)c1cc(C)ccc12 (stereo not drawn),-69.21
11,N#CC1CCCN(c2nc(-c3ccccc3)nc3c2CCNCC3)C1 (stereo not drawn),79.11
12,c1ccc2[nH]c(C3CCN(Cc4nnc(C5CC5)o4)CC3)cc2c1,-66.02
13,CCNS(=O)(=O)c1cccc(CSC)c1,-125.2
14,O=C(CSc1ccccn1)N1CCC(OCc2cccnc2)CC1,-154
15,COC(=O)c1cc(OCC2CCC2)cc(C(=O)N[C@H](C)C(N)=O)c1,-189.7
16,CCN1CC(c2ccccc2)CC2(CCN(Cc3ncc[nH]3)CC2)C1 (stereo not drawn),87.85
17,N#Cc1cccc(OCCN2CCCC2C(=O)Nc2nccs2)c1 (stereo not drawn),-33.68
18,COc1ccc(F)c(CN2CCCC(O)(CNC3CCCCC3)C2=O)c1 (stereo not drawn),69.02
19,CCN(CC)S(=O)(=O)c1ccc2c(c1)N(Cc1ccncc1)C(=O)CS2,-124.7
20,CNC(=O)C1CCN(S(C)(=O)=O)CC1,-158.4
21,CCc1c(C)sc2c1c(N)nc(=O)n2CCCN(C)C,-156.5
22,Cn1cc(CNCCC(=O)NCc2ccccc2)c(-c2cccnc2)n1,-26.7
23,COc1ccc(CNCCC(=O)N2CCc3sccc3C2)cc1O,34.01
24,Cc1cncc(C2CCCN(CC3CCC3)C2)n1 (stereo not drawn),-16.18
25,COc1cc(C(=O)NCc2ccc3c(c2)CCCN3C)cc(OC)c1Br,65
26,CCC(=O)N(CCN(C)C)Cc1ccc(F)c(F)c1,39.58

row,Compound,Percent Effect [%]
1,CCN1CCC(CNCc2cc(OC)ccc2OC)C1 (stereo not drawn),56.22
2,CCNS(=O)(=O)c1cnccc1N1CCN(CCO)CC1,-122.2
3,O=C1NCCCC12CCN(Cc1ccc(SC3CCCCC3)o1)C2 (stereo not drawn),54.2
4,COc1ccc(C(=O)O)c(OCC(=O)NC(C)c2ccccc2)c1 (stereo not drawn),-10.57
5,Cc1cc(C)c2nc(CN3CCCC(c4cc[nH]n4)C3)cc(O)c2c1 (stereo not drawn),52.56
6,CC(CCc1ccccc1)NC(=O)CNCCCN(C)C.O=C(O)C(=O)O (stereo not drawn),-24.06
7,COCCS(=O)(=O)NC(C)c1ccccc1Cl (stereo not drawn),-65.19
8,Cc1ccc(N2CCC(N3C[C@@H](CN(C)C)[C@@H](CO)C3)CC2)cc1,0.06165
9,NC(c1ccccc1)c1ccc(OC(F)F)cc1 (stereo not drawn),9.975
10,CSCC(=O)NC1(c2cccc(Cl)c2)CC1,-138.1
11,CSCC[C@H](NC(=O)CCn1ccc2c(Cl)cccc21)C(=O)O,-54.73
12,Cc1cc(Br)ccc1NCc1ccc(C(=O)N(C)C)[nH]1,-35.81
13,Cc1nc2c(c(NC3CCN(Cc4cccnc4)CC3)n1)CCNCC2,-53.07
14,CCN(CC)C[C@H]1CN2CC[C@H]1C[C@@H]2CNC(=O)c1ccco1,-99.74
15,CN(CC1CCCN1C)c1nccc(C2CCCC2)n1 (stereo not drawn),7.396
16,O=C(C1CCCCC1)N1CCC(c2n[nH]c3nccnc23)CC1,-76.32
17,CC(O)c1cccc(-n2c(CCC(=O)O)nc3ccccc32)c1 (stereo not drawn),-169.3
18,Nc1nnc(SCc2cc(=O)n3c4c(sc3n2)CCCC4)[nH]1,-122.1
19,NC(=O)N1Cc2nccn2CC(Cn2ncccc2=O)C1 (stereo not drawn),-152.6
20,Cc1nc(CCCC(=O)Nc2cccc(N3CCNC3=O)c2)cs1,-207.5
21,CC(C)N1CCC(CNC(=O)COc2ccc(F)cc2F)C1 (stereo not drawn),52.83
22,CN(Cc1cccnc1)Cc1cncc2c1CCN(c1ccccn1)C2.Cl.Cl.Cl,-32.27
23,Cc1ccc(CCNC(=O)Cn2nc(C)n(Cc3ccccc3)c2=O)s1,-1.162
24,Cn1ccnc1SCCNC1CCN(c2nc3ccccc3s2)CC1,58.02
25,O=C(c1c[nH]c2ncccc12)N(Cc1ccco1)C1CCCC1,86.68
26,Cc1noc(C)c1CNCC1CCN(CC(O)c2ccccc2)CC1 (stereo not drawn),41.75

row,Compound,Percent Effect [%]
1,NC(=O)CCN(CC(=O)NCc1ccccn1)c1ccc(F)cc1,-98.56
2,NC(=O)NCCC(=O)NCc1cccnc1N1CCc2ccccc2C1,-76.53
3,CCc1cc(N2CCC(NCCc3nc(C)c(C)s3)CC2)nc(C)n1,38.37
4,C1CCN(CCOC2CCNCC2)CC1,-37.31
5,Cc1cc(C)nc(CN(C)c2nc(C3CCCC3)nc3c2cnn3C)c1,-50.46
6,O=C(c1cccs1)N1CC[C@H](O)[C@@H]1Cc1ccccc1,-5.522
7,CN1Cc2cc(F)ccc2N(CC(O)C(F)(F)F)CCC1=O (stereo not drawn),13.79
8,Fc1cccc(N2CCCC3(CN(Cc4ccccn4)CCO3)C2)c1.O=C(O)C(F)(F)F.O=C(O)C(F)(F)F.O=C(O)C(F)(F)F (stereo not drawn),-90.59
9,CC1CCCN(C(=O)CNC(=O)c2ccoc2)C1 (stereo not drawn),-96.13
10,CN(C)C(=O)CN1C[C@@H]2CC[C@H](C1)N(C/C=C/c1ccc(F)cc1)C2,41.87
11,Cc1cc(N(Cc2cccs2)C2CC2)n2nc(C(F)(F)F)nc2n1,65.64
12,COc1ccccc1CCNC(=O)N1CCC(n2cncn2)CC1,-50.18
13,CC(NC(=O)CSCC#N)c1ccccc1 (stereo not drawn),-131
14,CN1CCN(c2ccccc2NC(=O)c2ccco2)CC1,31.7
15,Cn1cnc(S(=O)(=O)NCCC(O)c2ccc3c(c2)OCO3)c1 (stereo not drawn),-141.1
16,CCC(NC(=O)CNC(=O)OC)c1cc(F)ccc1F (stereo not drawn),-47.96
17,CC(C)[C@@H]1CN(Cc2ccccn2)C[C@H]1NS(=O)(=O)N(C)C,-49.07
18,CS(=O)(=O)N1CCOCC2(CCN(C(=O)c3ccncc3)CC2)C1.O=C(O)C(F)(F)F,-27.09
19,O=C(c1cncc(NCC2COc3ccccc3C2)n1)N1CCCC1 (stereo not drawn),-147.2
20,Fc1ccc(CNCCn2cccn2)c(Cl)c1,-121.7
21,COc1ccc(F)c(F)c1CN1CC(=O)N(c2ccccc2C)CC1C (stereo not drawn),28.54
22,CCc1nc(C(=O)N2CCOCC2)nn1-c1ccccc1Cl,-27.32
23,CN1CCN(c2ccccc2NC(=O)NCCc2ccccc2)CC1,83.6
24,Fc1cccc(N2CCCC3(C2)CN(c2ncccn2)CCO3)c1.O=C(O)C(F)(F)F.O=C(O)C(F)(F)F (stereo not drawn),69.94
25,Fc1cccc(C(NCc2ncc[nH]2)c2ccccc2)c1 (stereo not drawn),67.9
